Shown is part of a subset that was picked to be rich in hits.
VCAM1 pot: TNF alpha stimulated VCAM1 expression potentiation; HUVEC TNFa-stimulated VCAM-1 immunofluorescence, high-content imaging; scaled per plate to unstimulated/TNFa-only wells; activation, % at 2 µM; 93,000 tested, 0.19% active;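 active = activation above the screen mean plus 3 SD, with well images confirming the hit on visual review, cut at about 28% in these data, passing the limit was not always enough; inconclusive = activation above that limit but images do not confirm it; inactive = activation not above that limit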;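 also: signal is the number of cytoplasmic VCAM-1 stained grains per positive cell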
VCAM1 pot conf: potentiators of TNFa-induced VCAM1 expression, confirmation, imaging, HUVEC, triplicate retest | activation, % at 2 µM | HUVEC TNFa-stimulated VCAM-1 immunofluorescence imaging | AID 1034 | 230 tested, under 10 active | shares compounds with VCAM1 pot;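 active = activation above 30% in triplicate retests at 2 µM, then confirmed by visual review of the well images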;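 also: scaled per plate between unstimulated and TNFa-stimulated DMSO control wells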
* marks the source's active call; other numbers are inactive results; ? = inconclusive.

SMILES	VCAM1 pot	others
CC(=O)Nc1ccc(S(=O)(=O)N2CCN(C(=O)c3cccnc3)CC2)cc1	6
CCOc1ccc(Oc2ccc(-c3nnc(-c4ccccc4)o3)cc2[N+](=O)[O-])cc1	-3
CC(=NCCCNC1CCCCC1)C1=C(O)CC(C)(C)CC1=O	?	VCAM1 pot conf=-8
CCOC(=O)c1ccc(-n2[nH]c(-c3ccccc3)cc2=O)cc1	5
CCN(CC)c1ccc(C2CC(=O)Nc3cc(OC)c(OC)cc32)cc1 (stereo not given)	-24
COc1ccc(OC)c(/C=C/C(=O)c2ccc(Cl)cc2)c1	-8
CN(C)c1oc(-c2cccs2)nc1C#N	0
COc1cc(NC(=O)NS(=O)(=O)c2ccc(C)cc2)cc(OC)c1	60*	VCAM1 pot conf=-23
Cc1ccc(S(=O)(=O)N2CCOCC2)cc1C(=O)OCC(=O)N1CCc2ccccc2C1	3
CCOC(=O)C1=C(CSc2nc3c(cc2C#N)CN(C)CC3)OC(N)=C(C#N)C1c1ccccc1 (stereo not given)	-96
O=[N+]([O-])c1ccc2nc(-c3ccccc3)n(OCc3ccc(Cl)cc3)c2c1	2
COc1ccc(NC2CC(=O)NC2=O)cc1 (stereo not given)	-6
CCCCOC(=O)n1c(SCC(=O)N(C)C)nc2ccccc21	16
O=C(CN1CCCCCC1)Nc1ccc(Br)cc1	34*	VCAM1 pot conf=-7
Cc1ccc(S(=O)(=O)NCC(c2cccnc2)N(C)C)cc1 (stereo not given)	-5
COc1ccc(CNC(=O)CSc2nc(-c3ccccc3)cc(-c3cccs3)c2C#N)cc1	0
Cc1ccc(OCC(=O)Nc2ccc([N+](=O)[O-])cn2)cc1C	1
COC(=O)c1c(NC(=S)Nc2ccccc2Cl)sc(C)c1C	7
Cc1[nH]n(-c2ccc([N+](=O)[O-])cc2)c(=O)c1N=Nc1nc2ccccc2s1	-52
COCCNC(=O)C(c1ccc(C)o1)N(C(=O)c1snc(C(N)=O)c1N)c1cc(C)cc(C)c1 (stereo not given)	-8
O=S(=O)(CCc1nc2ccccc2s1)c1ccc2ccccc2c1	1
c1ccc(-c2cc(N3CCCCCC3)n[nH]2)cc1	13
CCOC(=O)c1ccc(NC(=O)Nc2ccc(S(N)(=O)=O)cc2)cc1	2
CC(C)COC(=O)n1c(SCC(=O)N(C)C)nc2ccccc21	16
COC(=O)C1=C(C)N(c2ccc(F)cc2)C(=O)C1	-7
SMILES	VCAM1 pot	others
Cc1ccc(C(C)NC(=O)/C(C#N)=C\c2c(C)[nH]c3ccccc23)cc1 (stereo not given)	52*	VCAM1 pot conf=-15
O=C(COC(=O)C1CC(=O)N(c2nc(-c3ccccc3)cs2)C1)c1ccccc1 (stereo not given)	55*	VCAM1 pot conf=-12
COc1ccc(Cl)cc1NC(=O)N1CCN(S(C)(=O)=O)CC1	-4
Cc1cc(S(=O)(=O)N(Cc2ccc(F)cc2)CC2CCCO2)ccc1-n1cnnn1 (stereo not given)	-9
CCOC(=O)CNC(=O)c1cn(CC(C)C)c(=O)c2cc(OC)c(OC)cc12	55*	VCAM1 pot conf=-13
O=C(NCCN1CCOCC1)Nc1ccc(Cl)cc1Cl	1
Cc1cc(=O)cc(C)n1-c1ccccc1N1CCOCC1	21
CC(=O)c1ccc(NS(=O)(=O)c2cccc(C)c2)cc1	72*	VCAM1 pot conf=-8
CCOC(=O)c1c(C)cccc1OCC(N)=O	-8
COC(=O)C1=C(O)C(C(=O)OC)C(c2ccc(C)cc2)C(C#N)(C#N)C1c1ccc(C)cc1 (stereo not given)	-8
O=C(N/C=C/c1ccc(Cl)cc1)NCc1ccc(Cl)cc1	10
CC(=O)c1c(C)cc(C)c(CSc2nnc(-c3ccco3)o2)c1C	16
COc1ccc(/C=N/N=C2/NC(=O)C(c3ccccc3)(c3ccccc3)S2)cc1	-6
Nc1nc(COc2ccc3ccccc3c2)cs1	13
CC1(C(=O)O)Cc2ccccc2C(=O)O1 (stereo not given)	-6
COc1ccc(OC)c(-n2c(-c3cccc(O)c3)n[nH]c2=S)c1	-7
CCn1c2c(c3cc(OCC(C)C)ccc31)CCCC2=O	47*	VCAM1 pot conf=-11
Cc1ccccc1NC(=O)Cn1nc(C(F)(F)F)cc1C1CC1	54*	VCAM1 pot conf=-9
CCCOc1ccc(CC(=O)NCc2ccco2)cc1OC	-2
CC1N/C(=C\C(=O)c2ccccc2)N(O)C1(C)C (stereo not given)	-6
CC1(C)C(c2cccs2)=[N+]([O-])C2(CCCCC/C2=N\NC(N)=O)N1O (stereo not given)	15
CCOC(=O)C(NC(C)=O)(Nc1ccc(S(=O)(=O)Nc2ccncn2)cc1)C(F)(F)F (stereo not given)	0
Cc1nn(-c2ccc3nnc(Br)n3n2)c(C)c1Br	-7
Cc1nc2ccccc2n1CC(=O)NCc1ccccc1	-8
COc1cccc(CN2CCN(c3ncccn3)CC2)c1	-9
SMILES	VCAM1 pot	others
O=C(NC1CC1)c1ccc(S(=O)(=O)NCC2CCCCC2)cc1	-52
Cc1nc(N2CCN(C(=O)c3ccc(Cl)cc3)CC2)c(C#N)c2c1COC(C)(C)C2	50*	VCAM1 pot conf=-16
O=C(COc1cccc(C(F)(F)F)c1)Nc1ccc(S(=O)(=O)N2CCCC2)cc1	-17
Cc1ccc(-n2nc3c(c2NC(=O)c2c(-c4ccccc4Cl)noc2C)CSC3)cc1	0
CCCN1C(=O)SC(CC(=O)Nc2ccc(C)cc2)C1=O (stereo not given)	32
CCOc1nc(-c2ccncc2)nc2ccccc12	43*	VCAM1 pot conf=-9
O=C1C=C(O)CC(c2ccc(Cl)cc2)C1 (stereo not given)	-3
O=C(CSc1nc2ccccc2[nH]1)Nc1cc(C(F)(F)F)ccc1N1CCOCC1	-3
Nc1nnc(SCc2ccccc2F)n1-c1ccccc1	-9
CCOc1nc(-c2ccccc2)ccc1-c1noc(COC)n1	?	VCAM1 pot conf=-10
CCOc1ccc(-c2nnn(CC(=O)NCc3ccc4c(c3)OCO4)n2)cc1	4
CN1C(=O)CC(N2CCN(Cc3ccc(Cl)cc3)CC2)C1=O (stereo not given)	10
O=C(Oc1cccc2c(OC(=O)N3CCCC3)cccc12)N1CCCC1	11
CCc1c(C)sc(NC(=O)CC#N)c1C#N	-17
O=C(NC(NCCCN1CCOCC1)(C(F)(F)F)C(F)(F)F)C1CCCCC1	-5
Cn1c(/C=N/n2cnnc2)nc2ccccc21	?	VCAM1 pot conf=-6
CCOC(=O)C1CCN(Cc2c(F)cccc2Cl)CC1	7
CCOC(=O)c1nn(-c2ccccc2C)c2nc(CC(C)C)c(C#N)c(=O)n12	-6
CCOC(=O)Cc1nnc(NC(=O)CC)s1	-1
C=CCNC(=O)c1onc(CSc2ccccc2CC)c1C(=O)O	1
CCCC1=C(C(=O)OCC)C(c2c(C)nn(-c3ccccc3)c2Cl)C(C#N)=C(N)O1 (stereo not given)	44*	VCAM1 pot conf=-24
O=C(CN1CCC(c2nc3ccccc3[nH]2)CC1)NCc1ccc2c(c1)OCO2	1
COc1ccc2oc(=O)c(C(=O)n3ccc(C)n3)cc2c1	0
OC1(c2cccc(C(F)(F)F)c2)CCN(c2ncnc3c2[nH]c2ccc(F)cc23)CC1	-54
C1CSC2(N1)C1CC3CC2CC(C1)C31NCCS1 (stereo not given)	-9
COC(=O)c1cc(NC(=O)CCc2c(C)nc3ncnn3c2C)cc(C(=O)OC)c1	8
COc1ccc(S(=O)(=O)N(C)CC(=O)N2CCN(c3ccc(F)cc3)CC2)cc1OC	4
Cc1cccc(-c2nnc(-c3cccc(NC(=O)Cc4cccs4)c3)o2)c1	-4

Screening results (PubChem BioAssay)
